Assay [1] deals with Lysosomal acid glucosylceramidase (Homo sapiens) (UniProt P04062). Description: Glucocerebrosidase-p2 (AID 348; in the data active = potency below about 10 µM; note: potency is the fitted concentration of half-maximal effect). Particulars: purified GBA, blue fluorogenic substrate, 40 min. The method in brief: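 Compounds titrated from 0.6 nM upwards against 0.2 nM enzyme in pH 5.9 citric acid/KH2PO4, taurocholate, tween-20; blue fluorogenic substrate 80 uM, 40 min room temperature, stopped and read Ex 365/Em 440 for AC50.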
Chain of Lysosomal acid glucosylceramidase (Homo sapiens) (P04062 whole entry, looked up): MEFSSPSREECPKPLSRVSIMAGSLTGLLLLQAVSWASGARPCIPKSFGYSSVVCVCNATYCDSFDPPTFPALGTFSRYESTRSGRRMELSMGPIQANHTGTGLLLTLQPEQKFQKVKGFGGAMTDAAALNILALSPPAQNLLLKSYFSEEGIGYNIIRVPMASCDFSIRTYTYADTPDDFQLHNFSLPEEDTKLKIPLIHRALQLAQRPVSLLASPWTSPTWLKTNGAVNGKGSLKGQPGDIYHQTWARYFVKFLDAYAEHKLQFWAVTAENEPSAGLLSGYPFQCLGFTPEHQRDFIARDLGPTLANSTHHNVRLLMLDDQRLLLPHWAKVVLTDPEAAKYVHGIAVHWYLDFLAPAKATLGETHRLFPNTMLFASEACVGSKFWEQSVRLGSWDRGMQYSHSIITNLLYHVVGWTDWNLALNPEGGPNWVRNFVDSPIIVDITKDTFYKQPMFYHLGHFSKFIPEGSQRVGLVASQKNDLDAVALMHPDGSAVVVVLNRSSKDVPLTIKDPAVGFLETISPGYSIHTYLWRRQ

Assay [2] in a line: AP1 Signaling Pathway (AID 357).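 Note: ME-180 reporter cells stimulated with EGF at its EC50 level; % is set by controls: 0 for no effect and ±100 for the full control effect.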 Particulars: ME-180 AP-1-bla reporter, EGF-induced, beta-lactamase ratio, 5 h; at 7.69 µM (top of the series) unless noted. Summed up:
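Titration-series screen for positive or negative modulators of EC50 EGF-induced signaling in ME-180 cells carrying an AP-1-driven beta-lactamase reporter. After 5 hours at 37 degrees Celsius, CCF4 460nm/530nm emission ratio gave %Activity; AC50 values derived.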

Assay [3] concerns the target Cytochrome P450 1A2 (Homo sapiens) (UniProt P05177). Description: p450-cyp1a2 (AID 410; calls by dose curve; note: potency is the fitted concentration of half-maximal effect;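 for activity change, negative = inhibition: -100% = full effect of reference inhibitor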). Particulars: recombinant CYP1A2, luciferin-ME demethylation, luminescence; series mostly up to 57 µM. The method in brief: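 Inhibition was calculated relative to 57 uM furafylline (full inhibition). The reaction used human CYP1A2 at 20nM with Luciferin-ME at its Km, 100uM, driven by an NADPH-regenerating system for 60 min at room temperature.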

Assay [4] in a line: NFAT Signaling Pathway (AID 444).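 Note: carbachol stimulus at about its EC50 of 1 µM final; % is set by controls: 0 for no effect and ±100 for the full control effect.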 Particulars: Jurkat NFAT-bla M1, carbachol, beta-lactamase ratio, 5 h; at 7.69 µM (top of the series) unless noted. The method in brief:
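Jurkat cells with NFAT-driven β-lactamase reporter and co-expressed M1 receptor, stimulated with carbachol (final 1 uM, ~EC50), compound titration, 5 h at 37 °C. CCF4 loaded 1 h at RT; 460/530 nm ratio gave %activity and AC50.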

Assay [5] in a line: Stat Signaling Pathway (AID 446).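 Note: ME-180 cervical cancer cells given 40 pM IL-6 alongside compound; SIE-controlled beta-lactamase reporter measured as 460/530 nm FRET emission ratio; % is set by controls: 0 for no effect and ±100 for the full control effect.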 Particulars: ME-180 SIE beta-lactamase reporter, IL-6 stimulated, 5 h; at 7.69 µM (top of the series) unless noted. The method in brief: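 ME-180 SIE-bla cells; overnight plating; cpd + IL-6 40 pM, 5 h, 37 C; LiveBLAzer 2.5 h RT; 460/530 nm emission ratio. Normalized to 300 pM IL-6 and 125 nM JAK inhibitor controls.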
Assay [6] concerns the target Glucocorticoid receptor (Homo sapiens) (UniProt P04150). Description: GR-EFC Redistribution (AID 451; calls by dose curve; note: potency is the fitted concentration of half-maximal effect). Particulars: CHO-K1 GR-EFC translocation, beta-gal luminescence, 2 h. Summed up:
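CHO-K1 cells expressing nuclear EA and GR-ED fragments of b-gal; compounds titrated up to 46 uM final, 2 h at 37 C. GR nuclear translocation read as complemented b-gal luminescence after 1 h RT detection.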

The target in assay [7] is Mitogen-activated protein kinase 10 (Mus musculus) (UniProt Q61831). Description: JNK3 AlphaScreen Assay (AID 530).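 Note: kinase came from lysate of stimulated human HepG2 cells; signal reports phosphorylation of biotinylated GST-cJun 1-79 at Ser73 with 10 µM ATP; % is set by controls: 0 for no effect and ±100 for the full control effect.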 Particulars: JNK3 lysate, c-Jun phosphorylation; series mostly up to 57.1 µM. Summed up: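 qHTS format: compounds tested as titrations against IL-1beta/TNF-alpha-activated HepG2 lysate JNK3 with biotin-GST-cJun substrate and 10 uM ATP at room temperature. Loss of anti-phospho-cJun AlphaScreen signal indicates inhibition.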
On the technique in general: In Alpha technology, singlet oxygen from a donor bead excites a nearby acceptor bead.

In assay [8] the target is 3',5'-cyclic-AMP phosphodiesterase 4B (Homo sapiens) (UniProt Q07343). Description: qHTS Assay for Inhibitors of PDE-IV (AID 607; active = well fitted activation curve with a large enough effect in the main read-out, with a control signal flat, not every such curve was filed as active; note: % of control where 0% means no effect). Particulars: HEK293 ACTOne CNG channel cells, membrane potential fluorescence; series mostly up to 22.9 µM. Summed up:
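ACTOne HEK293 cells carry a modified cAMP-gated CNG channel and express endogenous PDE4; plated 1000 cells/well, compounds up to 22.9 uM final. Membrane-potential dye fluorescence (ex 535/em 590) was read; parental cells received 10 uM forskolin + 100 uM RO 20-1724.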

Assay [9] in a line: qHTS Assay for Lipid Storage Modulators (AID 1519; calls by dose curve). Particulars: Drosophila S3 cells, BODIPY lipid droplet/cell ratio, laser cytometry, cells loaded with oleic acid; for activity change, negative = inhibition: at 57.5 µM (top of the series). Summed up: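 Cells seeded at 5,000 per well were treated with compounds over a concentration series and loaded with oleic acid (400 uM, as added). Lipid droplet fluorescence (488 nm excitation, 500-530 nm channel) was read by laser-scanning cytometry and normalized to 20 uM Triacsin C.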
On the technique in general: qHTS replaces the single test concentration by a dilution series.

The nature of assay [10]: Primary qHTS for small molecule stabilizers of the endoplasmic reticulum resident proteome: Secreted ER Calcium Modulated Protein (SERCaMP) assay (AID 1508630; active = well fitted inhibition curve with a large enough effect; note: % is set by controls: 0 for no effect and ±100 for the full control effect). Particulars: SH-SY5Y GLuc-SERCaMP (Gaussia luciferase released on ER calcium loss) secretion, thapsigargin, luminescence; series mostly up to 38.4 µM. The method in brief: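 GLuc-SERCaMP-expressing SH-SY5Y cells, pretreated 16 h with compound, are challenged with thapsigargin to empty ER calcium stores; after 4 h, coelenterazine is added directly to the medium and luminescence is imaged.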

In assay [11] the target is Cytochrome P450 2C9 (Homo sapiens) (UniProt P11712). Description: qHTS Assay for Inhibitors and Substrates of Cytochrome P450 2C9 (AID 883; active = well fitted inhibition curve with a large enough effect; note: potency is the fitted concentration of half-maximal effect; nearly all actives have a fitted effect of over 60% in size). Particulars: recombinant CYP2C9, luciferin-H luminescence, 60 min; series mostly up to 57.1 µM. The method in brief:
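Human CYP2C9 (10nM) with Luciferin-H at 100uM (its KM) in 25mM KPO4; compound preincubated 10 min at 37C, then NADPH regeneration for 60 min at 37C. Luciferin read by luminescence after detection reagent; normalized to 57uM sulphaphenazole as full inhibition.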

Where [12] appears, read: measured here: cell count channel max response.
The mark [13] stands for this setting: measured here: lipid channel max response.

SMILES strings stand for the structures. Inconclusive results are not listed. Calls of active or inactive are those of the source. Unless noted, calls come from the whole dose curve; as a rule, active = well fitted curve in either direction with a large enough effect (not every such curve was filed as active); inconclusive = small, poorly fitted or top-dose-only effect, or another doubt; inactive = flat fitted curve, though single readings scatter.

Chain of 3',5'-cyclic-AMP phosphodiesterase 4B (Homo sapiens) (Q07343 whole entry, looked up): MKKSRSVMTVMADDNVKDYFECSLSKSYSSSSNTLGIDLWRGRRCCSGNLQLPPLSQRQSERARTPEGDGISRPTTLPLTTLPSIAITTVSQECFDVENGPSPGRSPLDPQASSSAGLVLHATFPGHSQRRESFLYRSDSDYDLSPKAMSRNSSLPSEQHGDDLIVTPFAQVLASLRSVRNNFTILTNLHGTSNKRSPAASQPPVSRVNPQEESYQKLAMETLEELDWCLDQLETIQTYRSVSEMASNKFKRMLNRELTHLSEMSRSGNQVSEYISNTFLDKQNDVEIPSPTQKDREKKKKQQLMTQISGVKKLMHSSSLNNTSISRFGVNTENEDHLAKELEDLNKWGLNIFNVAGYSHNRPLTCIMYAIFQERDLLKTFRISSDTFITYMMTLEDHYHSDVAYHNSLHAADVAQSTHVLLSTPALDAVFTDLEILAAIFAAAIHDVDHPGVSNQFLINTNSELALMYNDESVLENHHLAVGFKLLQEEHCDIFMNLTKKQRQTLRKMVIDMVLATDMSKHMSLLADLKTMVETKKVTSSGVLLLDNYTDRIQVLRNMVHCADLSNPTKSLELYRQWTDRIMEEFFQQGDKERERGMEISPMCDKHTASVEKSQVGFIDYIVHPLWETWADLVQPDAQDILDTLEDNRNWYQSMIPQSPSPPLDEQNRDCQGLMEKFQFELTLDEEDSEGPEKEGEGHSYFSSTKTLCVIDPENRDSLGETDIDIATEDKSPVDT
Chain of Glucocorticoid receptor (Homo sapiens) (P04150 whole entry, looked up, the tested form may be a part): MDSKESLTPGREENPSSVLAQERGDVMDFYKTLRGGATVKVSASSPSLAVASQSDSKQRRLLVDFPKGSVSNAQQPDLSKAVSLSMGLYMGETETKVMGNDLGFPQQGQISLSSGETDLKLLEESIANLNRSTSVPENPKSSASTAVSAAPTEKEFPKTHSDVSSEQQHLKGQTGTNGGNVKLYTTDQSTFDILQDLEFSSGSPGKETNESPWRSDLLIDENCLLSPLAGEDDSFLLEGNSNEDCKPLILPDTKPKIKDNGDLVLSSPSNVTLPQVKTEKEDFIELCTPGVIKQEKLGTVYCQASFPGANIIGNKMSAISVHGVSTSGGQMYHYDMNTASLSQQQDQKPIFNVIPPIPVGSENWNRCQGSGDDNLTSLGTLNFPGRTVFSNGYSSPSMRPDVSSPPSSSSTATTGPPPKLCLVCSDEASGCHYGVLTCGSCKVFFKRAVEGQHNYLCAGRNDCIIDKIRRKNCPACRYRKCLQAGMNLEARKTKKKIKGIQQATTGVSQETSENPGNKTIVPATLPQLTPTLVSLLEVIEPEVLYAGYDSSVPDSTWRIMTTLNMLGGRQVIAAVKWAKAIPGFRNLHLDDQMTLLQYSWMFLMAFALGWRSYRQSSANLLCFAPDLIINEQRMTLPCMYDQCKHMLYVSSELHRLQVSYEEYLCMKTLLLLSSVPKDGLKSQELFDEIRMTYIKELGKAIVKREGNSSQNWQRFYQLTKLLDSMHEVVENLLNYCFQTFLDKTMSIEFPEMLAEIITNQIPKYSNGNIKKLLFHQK
Chain of Cytochrome P450 1A2 (Homo sapiens) (P05177 whole entry, looked up): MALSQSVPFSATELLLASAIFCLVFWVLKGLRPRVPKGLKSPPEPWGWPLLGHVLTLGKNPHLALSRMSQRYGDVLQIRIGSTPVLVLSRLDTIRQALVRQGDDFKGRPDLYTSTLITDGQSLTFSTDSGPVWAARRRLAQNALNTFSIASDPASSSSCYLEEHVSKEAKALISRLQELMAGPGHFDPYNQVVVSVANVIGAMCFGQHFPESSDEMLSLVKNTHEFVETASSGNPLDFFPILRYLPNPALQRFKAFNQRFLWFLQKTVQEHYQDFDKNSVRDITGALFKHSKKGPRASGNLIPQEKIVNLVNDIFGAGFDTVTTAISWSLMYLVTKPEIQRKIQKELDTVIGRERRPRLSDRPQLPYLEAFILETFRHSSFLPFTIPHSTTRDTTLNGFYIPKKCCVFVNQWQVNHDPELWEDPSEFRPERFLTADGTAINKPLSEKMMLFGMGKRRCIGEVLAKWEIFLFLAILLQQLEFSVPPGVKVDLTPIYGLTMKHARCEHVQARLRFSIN
Chain of Cytochrome P450 2C9 (Homo sapiens) (P11712 whole entry, looked up): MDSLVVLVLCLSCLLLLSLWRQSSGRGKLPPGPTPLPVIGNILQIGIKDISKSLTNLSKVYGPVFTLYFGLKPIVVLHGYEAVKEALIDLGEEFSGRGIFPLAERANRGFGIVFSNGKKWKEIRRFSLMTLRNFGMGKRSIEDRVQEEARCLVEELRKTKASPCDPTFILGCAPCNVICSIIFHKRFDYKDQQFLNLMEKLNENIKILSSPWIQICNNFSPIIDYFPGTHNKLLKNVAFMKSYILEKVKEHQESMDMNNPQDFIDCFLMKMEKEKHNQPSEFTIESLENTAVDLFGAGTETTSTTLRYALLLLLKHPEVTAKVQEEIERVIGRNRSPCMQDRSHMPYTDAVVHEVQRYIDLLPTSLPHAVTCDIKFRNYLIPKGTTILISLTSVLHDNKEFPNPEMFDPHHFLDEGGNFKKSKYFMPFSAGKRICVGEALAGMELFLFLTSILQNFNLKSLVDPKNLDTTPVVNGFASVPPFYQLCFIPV

Take `COc1ccc(C(=O)N2CCC3(CC2)CN(C(=O)Nc2ccccc2)C3)cc1`: the Potency was > 11.4 µM (inactive) in assay [1], 25.1 µM (active) in assay [3] and > 46 µM (inactive) in [6]. Besides, the activity change, negative = inhibition is -1.19% (inactive) in assay [2], 22.2% (inactive) in assay [4] and 5.49% (inactive) in assay [9]. The activity, negative = inhibition in assay [5] was -10.2% (inactive). In addition, in assay [7], the molecule was classed as inactive. The Potency entry in assay [8] and in [10] was “inactive” in each case. The max response in assay [9] (setting [12]) is 8.4%; in assay [9] (setting [13]), 17.6%.

As for `O=C(c1ccncc1)N1CCC2(CC1)CCN(c1ccccc1)CC2`, the Potency in assay [1] was > 11.4 µM (inactive); in assay [6], > 46 µM (inactive). The activity change, negative = inhibition is -1.33% (inactive) in assay [2], 12.8% (inactive) in [4] and 2.16% (inactive) in assay [9]. The Potency entry in assay [3], in assay [8] and in [10] was “inactive” throughout. Besides, the activity, negative = inhibition in assay [5] was -1.17% (inactive). Besides, the molecule was classed as inactive in assay [7]. The max response in assay [9] (setting [12]) came out at 0.126%; in [9] (setting [13]) it was 6.62%.

`O=C(c1csnn1)N1CCC2(CCCN(Cc3cc(C(F)(F)F)cc(C(F)(F)F)c3)C2)CC1`: the Potency in assay [1] was > 11.4 µM (inactive); in assay [3] it was 12.6 µM (active); in [6] it was > 46 µM (inactive). For the same molecule, the results for the activity change, negative = inhibition in assay [2], in assay [4] and in assay [9] were 10.6% (inactive), 10.5% (inactive) and -5.5% (inactive), respectively. Further, the activity, negative = inhibition in assay [5] was 3.73% (inactive). In assay [7], the result was inactive. Besides, the Potency entry in assay [8] and in assay [10] was “inactive” each time. Further, the max response in assay [9] (setting [12]) came to 21.4%; in assay [9] (setting [13]), 17.2%.

Turning to `COc1ccc(NC(=O)N2CC3(CCN(C(=O)c4c(C)noc4C)CC3)C2)cc1`, the Potency in [1] was > 11.4 µM (inactive); in assay [6] it was > 46 µM (inactive). Moreover, the activity change, negative = inhibition in [2] is 4.05% (inactive); in assay [4], 15.1% (inactive); in [9], 4.67% (inactive). In addition, the Potency entry in assay [3], in assay [8] and in assay [10] was “inactive” throughout. Also, the activity, negative = inhibition in assay [5] was -8.69% (inactive). Moreover, the outcome in [7] was inactive. Besides, the max response in assay [9] (setting [12]) amounted to 5.82%; in assay [9] (setting [13]), 14.2%.

Consider `O=C(c1csnn1)N1CCC2(CC1)CN(c1ccncc1)C2`, for which the Potency in [1] was > 11.4 µM (inactive); in assay [6], > 46 µM (inactive); in assay [11], 2.51 µM (active). For the same molecule, the activity change, negative = inhibition in assay [2] is -12.4% (inactive); in [4], -12.8% (inactive); in [9], 0.619% (inactive). Further, the Potency result in assay [3], in assay [8] and in assay [10] was “inactive” each time. In assay [5], the activity, negative = inhibition is -7.18% (inactive). The result in [7] was inactive. For the same molecule, the max response is 4.32% in assay [9] (setting [12]) and 5.47% in [9] (setting [13]).

As for `CC(=O)N1CCC2(CCN(Cc3ccncc3)CC2)CC1`, the Potency in assay [1] was > 11.4 µM (inactive); in assay [6] it was > 46 µM (inactive). In addition, the activity change, negative = inhibition in assay [2] is 5.96% (inactive); in [4] it was -0.25% (inactive); in [9], 2.82% (inactive). In addition, the Potency entry in assay [3], in [8] and in [10] was “inactive” throughout. For the same molecule, in assay [5], the activity, negative = inhibition was -6.6% (inactive). Also, the outcome in assay [7] was inactive. For the same molecule, the max response in [9] (setting [12]) was 7.01%; in assay [9] (setting [13]) it was 14.4%.

In the case of `COCC(=O)N1CCC2(CC1)CCN(c1ccccn1)CC2`, the Potency in assay [1] was > 11.4 µM (inactive); in [6] it was > 46 µM (inactive). Also, the activity change, negative = inhibition in [2] is -16.4% (inactive); in assay [4], -3.68% (inactive); in [9] it was 2.07% (inactive). In addition, the Potency result in assay [3], in assay [8] and in assay [10] was “inactive” throughout. Besides, the activity, negative = inhibition in assay [5] is -8.73% (inactive). In assay [7], the molecule was classed as inactive. Also, the max response is 0.785% in assay [9] (setting [12]) and 4.41% in assay [9] (setting [13]).

These data come from PubChem BioAssay (NCATS).
